# Records with an inconclusive call do not appear. Where a call stands in place of a potency, no number is given. Values without a mark were called inactive. Activity calls are given as the source filed them. The call rests on the fitted dose curve; in most records, active means well fitted curve in the direction sought with a large enough effect; inconclusive means small, poorly fitted or top-dose-only effect, or another doubt; inactive means no such curve, though single readings can be large; an effect the other way counts as inactive or inconclusive.
# Key:
# [1] = tested on: Zika virus NS2B-NS3 protease; experiment: Primary screen GU AMC qHTS for Zika virus inhibitors (AID 1347154); further: nearly all actives have a fitted effect of over 70% in size; further: potency means the concentration at half of the fitted maximal effect
# Method in brief: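 Fluorogenic AMC-substrate cleavage by noncovalent NS2B-NS3 protease complex (25 nM, pH 8.0 Tris buffer with Tween 20) followed for 15 minutes at room temperature (~20% conversion). Percent inhibition from ex340/em450 signal change, fitted by 4-parameter Hill equation.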
# Furin (Homo sapiens) = Furin (Homo sapiens) (UniProt P09958); experiment: Furin counterscreen qHTS for Zika virus inhibitors (AID 1347149); further: nearly all actives have a fitted effect of over 70% in size; further: potency means the concentration at half of the fitted maximal effect;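 on activity change, negative = inhibition: purified recombinant full-length human furin enzyme at 5 nM; fluorescence gain from furin cutting a BOC-RVRR-AMC peptide substrate over 15 min; top concentration of the series differs between compounds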
# Chain of Furin (Homo sapiens) (P09958 whole entry, looked up): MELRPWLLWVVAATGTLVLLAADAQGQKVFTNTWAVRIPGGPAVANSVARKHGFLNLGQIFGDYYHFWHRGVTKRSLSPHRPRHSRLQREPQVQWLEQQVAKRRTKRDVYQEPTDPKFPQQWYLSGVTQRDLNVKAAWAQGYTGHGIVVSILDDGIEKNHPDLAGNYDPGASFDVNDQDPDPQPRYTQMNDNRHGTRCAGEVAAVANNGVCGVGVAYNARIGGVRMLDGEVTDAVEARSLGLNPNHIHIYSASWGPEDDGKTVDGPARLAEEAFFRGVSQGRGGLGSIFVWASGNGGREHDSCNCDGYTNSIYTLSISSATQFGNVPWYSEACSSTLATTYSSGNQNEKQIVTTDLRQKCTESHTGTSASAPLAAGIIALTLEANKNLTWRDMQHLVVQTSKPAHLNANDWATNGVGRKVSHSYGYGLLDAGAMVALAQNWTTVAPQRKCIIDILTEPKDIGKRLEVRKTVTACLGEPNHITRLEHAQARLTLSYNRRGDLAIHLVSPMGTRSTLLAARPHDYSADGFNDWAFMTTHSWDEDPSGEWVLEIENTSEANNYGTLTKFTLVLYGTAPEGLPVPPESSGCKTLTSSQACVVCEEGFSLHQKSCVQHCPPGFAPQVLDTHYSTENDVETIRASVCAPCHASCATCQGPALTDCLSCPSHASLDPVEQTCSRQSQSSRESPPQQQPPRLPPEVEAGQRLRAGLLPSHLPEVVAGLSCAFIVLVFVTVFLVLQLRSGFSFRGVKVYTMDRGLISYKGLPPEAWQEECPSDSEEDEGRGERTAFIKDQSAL
# Method in brief: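 Fluorogenic cleavage of BOC-RVRR-AMC (2 microM final, Km ~15 µM) was monitored (ex 340, em 450 nm) at 37C after 15 min RT preincubation of 5 nM furin with compounds in HEPES pH 7.0 buffer with CaCl2 and Triton X-100. Percent inhibition was fitted to a 4-parameter Hill curve.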
# [2] = ZIKV-mCherry secondary qHTS for Zika virus inhibitors (AID 1347158); further: top concentration of the series differs between compounds
# Method in brief: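 Vero cells, 5,000/well, plated overnight at 37 °C, then compound added and infected with recombinant ZIKV-mCherry at MOI 1 for 48-72 h. PFA-fixed, Hoechst nuclear stain, high-content imaging; cells with mCherry intensity above 450 RFU scored infected, reported as percent infection.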
# [3] = Confirmatory screen NINDS Rhodamine qHTS for Zika virus inhibitors (AID 1347161); further: nearly all actives have a fitted effect of over 60% in size; further: potency means the concentration at half of the fitted maximal effect;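 on activity change, negative = inhibition: purified Zika NS2B-NS3 protease with linked NS2B cofactor domain and Rhodamine110 peptide substrate; series mostly up to about 110 µM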
# Method in brief: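 Single-chain NS2B-NS3 protease, 25 nM, pH 8.0; compounds preincubated 15 min. Activity: Rhodamine110 release from 1.5 microM substrate over 15 min, room temperature, data fitted to 4-parameter Hill.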
# [4] = tested on: Zika virus NS2B-NS3 protease (linked); experiment: 384 well plate NINDS AMC confirmatory qHTS for Zika virus inhibitors (AID 1347163); further: nearly all actives have a fitted effect of over 50% in size; further: potency means the concentration at half of the fitted maximal effect;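 on activity change, negative = inhibition: linked protease at 5 30 or 60 nM final depending on run; fluorescence of AMC released from Ac-VKTGKR-AMC peptide cleaved by the protease; top concentration of the series differs between compounds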
# Method in brief: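 Linked protease 5/30/60 nM final; cpds up to 1 mM final, ~15 min preinc. Substrate Ac-VKTGKR-AMC 30 microM final. RT, dark, 25 min; FI ex 355/em 460; normalized to no-enzyme/no-inhibitor ctrls.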
# [5] = tested on: Zika virus NS2B-NS3 protease (linked construct); experiment: 384 well plate NINDS Rhodamine confirmatory qHTS for Zika virus inhibitors (AID 1347164);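 further: fluorescence from protease cleavage of Ac-LKRR-rhodamine 110 substrate; nearly all actives have a fitted effect of over 65% in size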; further: potency means the concentration at half of the fitted maximal effect; on activity change, negative = inhibition: top concentration of the series differs between compounds
# Method in brief: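 Fluorescence read at ex 485 nm/em 538 nm, 25 min after adding 10 microM Ac-LKRR-Rd substrate at room temperature in the dark; signal normalized to no-enzyme and no-inhibitor controls. Enzyme final 5, 30 or 60 nM; compounds, ~15 min preincubation.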
# [6] = Tertiary RLuc qRT-PCR qHTS assay for Zika virus inhibitors (AID 1347169); further: nearly all actives have a fitted effect of over 55% in size; further: potency means the concentration at half of the fitted maximal effect; on activity change, negative = inhibition: top concentration of the series differs between compounds
# Method in brief: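 Luminescence read-out: live-cell Renilla luciferase substrate applied to infected Vero cells, signal measured after 1-1.5 hrs. Cells had received compound before ZIKV-RLuc (Cambodian strain, MOI 1-2) infection and were incubated 48-72 hrs at 37 degrees C.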
# [7] = tested on: Zika virus NS2B-NS3 protease (linked construct); experiment: Confirmatory screen NINDS AMC qHTS for Zika virus inhibitors (AID 1347152); further: nearly all actives have a fitted effect of over 70% in size; further: potency means the concentration at half of the fitted maximal effect;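 on activity change, negative = inhibition: AMC fluorescence gain from cleaved Bz-Nle-KRR-AMC substrate over 15 min; top concentration of the series differs between compounds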
# Method in brief: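 Linked NS2B-NS3 1 nM, Tris pH 8.0/0.01% Tween 20; cpd 15 min RT dark; + Nle-KRR-AMC 10 µM (Km 18.3 µM); read 0 and 15 min, 340/450 nm; %inh vs controls, 4-param Hill.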
# [8] = tested on: Zika virus NS2B-NS3 protease (unlinked complex); experiment: Confirmatory screen GU AMC qHTS for Zika virus inhibitors (AID 1347153); further: nearly all actives have a fitted effect of over 70% in size
# Method in brief: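 Fluorescence change (ex 340/em 450 nm) over 15 min, ~20% substrate conversion, normalized to no-inhibitor and no-enzyme controls, then Hill-fitted. Unlinked protease at 25 nM; AMC peptide 10 µM.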
# [9] = Vero cells viability qHTS for Zika virus inhibitors (AID 1347167)
# Method in brief: (§1)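 Compounds were tested in concentration series on cells grown in DMEM containing 4% FBS. After 24 to 48 hours, cellular ATP was measured by luminescence with CellTiter Glo.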
# [10] = HepG2 cells viability qHTS for Zika virus inhibitors (AID 1347168)
# Method in brief: as §1
# [11] = Confirmatory screen GU Rhodamine qHTS for Zika virus inhibitors qHTS (AID 1347157)
# Method in brief: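 Percent inhibition came from the 15-min rise in Rhodamine110 fluorescence (1.5 microM substrate, ~15% conversion), normalized to no-inhibitor and no-enzyme wells and Hill-fitted. Unlinked protease, 25 nM, pH 8.0 Tris buffer; compounds up to 114 microM, 15-min preincubation.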
# [12] = tested on: Zika virus NS2B-NS3 protease (unlinked complex); experiment: Primary screen GU Rhodamine qHTS for Zika virus inhibitors: Unlinked NS2B-NS3 protease assay (AID 1347159); further: potency means the concentration at half of the fitted maximal effect; nearly all actives have a fitted effect of over 60% in size
# Method in brief: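 A qHTS format was used, with compound concentrations ranging up to 114 microM. Each compound was preincubated with 25 nM NS2B-NS3 protease, and the substrate was then added at 1.5 microM. Curves were fitted with a 4-parameter Hill model.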
# [13] = tested on: Zika virus NS2B-NS3 protease (linked construct); experiment: Primary screen NINDS Rhodamine qHTS for Zika virus inhibitors (AID 1347160); further: nearly all actives have a fitted effect of over 55% in size
# Method in brief: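 Kinetic fluorescence (Ex 480 nm, Em 540 nm) over 15 min with 1.5 microM Rhodamine110 peptide and 25 nM linked protease.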
# [14] = qHTS to identify inhibitors of the type 1 interferon - major histocompatibility complex class I in skeletal muscle: primary screen against the NCATS Mechanism Interrogation Plate v5.0 (MIPE) Libary (AID 1347411); further: nearly all actives have a fitted effect of over 65% in size; further: potency means the concentration at half of the fitted maximal effect
# Method in brief: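 Immortalized human C25cl48 myoblasts with HiBit knocked into endogenous HLA-B*08:01 were stimulated with 4.0 ng/ml IFN-beta and exposed to compounds (11-point 1:3 titration, top 46 uM final) for 24 hrs at 37 C; HiBiT lytic luminescence measured.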
# [15] = qHTS to identify inhibitors of the type 1 interferon - major histocompatibility complex class I in skeletal muscle: primary screen against the NCATS Pharmaceutical Collection (AID 1347407);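 further: luminescence of HiBiT knocked into endogenous HLA-B as interferon-induced MHC class I level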
# Method in brief: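 HLA-B HiBiT myoblasts, dexamethasone-free growth medium + 4 ng/ml IFN-b; compounds pinned 1 h after seeding, […] from 46 uM; 24 h, 37 C, 5% CO2; lytic HiBiT detection, 10 min RT, luminescence.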
# [16] = target: Protein phosphatase 1D (Homo sapiens) (UniProt O15297); experiment: RapidFire Mass Spectrometry qHTS Assay for Modulators of WT P53-Induced Phosphatase 1 (WIP1) (AID 1347424);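 further: amount of dephosphorylated VEPPL-S-QETFS peptide product formed by WIP1; potency means the concentration at half of the fitted maximal effect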
# Chain of Protein phosphatase 1D (Homo sapiens) (O15297 whole entry, looked up): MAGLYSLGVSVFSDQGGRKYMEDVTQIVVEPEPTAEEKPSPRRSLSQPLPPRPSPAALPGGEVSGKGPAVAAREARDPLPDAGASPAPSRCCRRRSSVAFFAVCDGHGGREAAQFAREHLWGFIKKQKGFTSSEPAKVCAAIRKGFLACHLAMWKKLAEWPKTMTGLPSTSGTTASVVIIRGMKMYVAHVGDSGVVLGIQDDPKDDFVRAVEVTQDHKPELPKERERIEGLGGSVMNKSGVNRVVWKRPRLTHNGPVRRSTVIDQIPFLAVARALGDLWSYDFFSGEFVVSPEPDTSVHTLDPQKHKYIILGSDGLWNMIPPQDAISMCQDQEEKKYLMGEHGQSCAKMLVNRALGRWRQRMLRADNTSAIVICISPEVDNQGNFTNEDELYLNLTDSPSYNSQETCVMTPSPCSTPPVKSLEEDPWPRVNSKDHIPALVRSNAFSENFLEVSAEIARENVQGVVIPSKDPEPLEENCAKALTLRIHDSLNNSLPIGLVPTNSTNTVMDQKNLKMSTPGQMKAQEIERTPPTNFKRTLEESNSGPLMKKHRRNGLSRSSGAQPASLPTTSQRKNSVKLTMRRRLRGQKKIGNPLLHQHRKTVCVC
# Method in brief: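 10 nM WIP1 + cpd, 1 h RT; + 2 uM VEPPL-pS-QETFS, 5 min RT; stop 0.5% formic acid; labelled product standard 1 uM; RapidFire MS. Buffer 50 mM Tris pH 7.5, 30 mM MgCl2, 1 mM TCEP.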
# [17] = tested on: Zika virus NS2B-NS3 protease (unlinked); experiment: Optimization of GU AMC qHTS for Zika virus inhibitors: Unlinked NS2B-NS3 protease assay (AID 1347151); further: series mostly up to about 52 µM; nearly all actives have a fitted effect of over 80% in size
# Method in brief: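 Fluorescence read-out (340 nm ex / 450 nm em) of AMC peptide cleavage, taken immediately and after 15 min at room temperature (~20% conversion). Enzyme was the unlinked NS2B–NS3 complex at 25 nM in Tris pH 8.0 buffer.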
compound,measurement,setting,value
CC(C)c1c(C(=O)Nc2ccccc2)c(-c2ccccc2)c(-c2ccc(F)cc2)n1CC[C@H](O)C[C@@H](O)CC(=O)O,Potency,[1],inactive
CSc1cccc(Nc2ncc3cc(-c4c(Cl)cccc4Cl)c(=O)n(C)c3n2)c1,Potency,[1],inactive
Cc1ccc(C(=O)N(CCCN)[C@@H](c2oc3cc(Cl)ccc3c(=O)c2Cc2ccccc2)C(C)C)cc1,Potency,[1],inactive
O=c1cc(-c2ccc(O)c(O)c2)oc2cc(O)cc(O)c12,Potency,Furin (Homo sapiens),inactive
same,Potency,[1],inactive
same,outcome,[2],inactive
same,Potency,[3],28.2 µM (active)
same,Potency,[4],70.8 µM (active)
same,Potency,[5],inactive
same,"activity change, negative = inhibition",[6],46.1% [at 3.57 µM]
O=C(Nc1ccccc1)Nc1ccc(-c2ccc(C(=O)[C@H]3CCC[C@H]3C(=O)O)cc2)cc1,Potency,Furin (Homo sapiens),34 µM (active)
same,Potency,[7],24.1 µM (active)
same,Potency,[8],24.1 µM (active)
same,Potency,[3],3.92 µM (active)
same,Potency,[4],inactive
same,Potency,[5],14.1 µM (active)
same,outcome,[9],inactive
same,outcome,[10],inactive
same,Potency,[6],inactive
CN(C)S(=O)(=O)c1ccc2c(c1)C(=Cc1cc3c([nH]1)CCCC3)C(=O)N2,Potency,[1],inactive
Fc1ccc(C(c2ccc(F)cc2)N2CCN(CC=Cc3ccccc3)CC2)cc1,Potency,Furin (Homo sapiens),inactive
same,Potency,[7],inactive
same,Potency,[8],inactive
same,Potency,[3],inactive
same,outcome,[9],inactive
CCOC(=O)[C@H](CCc1ccccc1)N[C@@H](C)C(=O)N1CCCC1C(=O)O (stereo not given in full),Potency,Furin (Homo sapiens),inactive
same,Potency,[7],inactive
same,Potency,[8],inactive
same,Potency,[3],inactive
same,outcome,[9],inactive
same,outcome,[10],inactive
same,Potency,[6],inactive
Cc1nc(C(=O)NCC(=O)O)c(O)c2ccc(Oc3ccccc3)cc12,Potency,[7],21.5 µM (active)
same,Potency,[1],21.5 µM (active)
same,Potency,[11],44.1 µM (active)
same,Potency,[12],22.4 µM (active)
same,Potency,[13],inactive
same,Potency,[3],34.9 µM (active)
same,outcome,[9],inactive
same,outcome,[10],inactive
same,Potency,[6],inactive
same,Potency,[14],inactive
CCCCOCCOc1nc(-c2ccc(C(=O)O)c(F)c2)sc1C,Potency,Furin (Homo sapiens),12.1 µM (active)
same,Potency,[7],19.2 µM (active)
same,Potency,[8],12.1 µM (active)
same,Potency,[3],49.3 µM (active)
same,outcome,[9],inactive
same,outcome,[10],inactive
same,Potency,[6],inactive
same,Potency,[14],inactive
COc1ccc(-c2ccc3ncc4c(c3c2)n(-c2ccc(N3CCNCC3)c(C(F)(F)F)c2)c(=O)n4C)cn1,"activity change, negative = inhibition",Furin (Homo sapiens),-10.9% [at 5.45 µM]
same,"activity change, negative = inhibition",[7],-9% [at 5.51 µM]
same,"activity, negative = inhibition",[8],-4.48% [at 5.51 µM]
same,Potency,[1],21.5 µM (active)
same,"activity change, negative = inhibition",[3],14.2% [at 12.7 µM]
same,"activity change, negative = cytotoxicity",[9],-1.62% [at 4.93 µM]
same,"activity change, negative = cytotoxicity",[10],-5.65% [at 4.93 µM]
same,Potency,[14],147 nM (active)
COc1cc2c(cc1OC)[C@@H]1Cc3ccc(OC)c(OC)c3CN1CC2,Potency,[1],inactive
Oc1cc(O)cc(C=Cc2ccc(O)c(O)c2)c1,Potency,[1],13.6 µM (active)
O=C(Nc1cccc2c(=O)cc(-c3nn[nH]n3)oc12)c1ccc(OCCCCc2ccccc2)cc1,Potency,Furin (Homo sapiens),30.4 µM (active)
same,Potency,[7],5.41 µM (active)
same,Potency,[8],6.81 µM (active)
same,Potency,[1],8.91 µM (active)
same,Potency,[3],1.75 µM (active)
same,Potency,[4],28.2 µM (active)
same,outcome,[9],inactive
same,outcome,[10],inactive
same,outcome,[15],inactive
same,Potency,[16],15.8 µM (active)
CCC[C@@H](NC(=O)[C@@H]1[C@H]2CCC[C@@H]2CN1C(=O)[C@@H](NC(=O)[C@@H](NC(=O)c1cnccn1)C1CCCCC1)C(C)(C)C)C(=O)C(=O)NC1CC1,Potency,[1],inactive
Cc1cc(CS(=O)(=O)c2ccccc2)cc(OCc2ccc(CN3CCC[C@H]3CO)cc2)c1,Potency,[1],inactive
Cc1nc(NC(=O)N2CCC[C@@H]2C(N)=O)sc1-c1csc(C(C)(C)C)n1,Potency,[1],inactive
C[C@@H](O)[C@H]1C(=O)N2C(C(=O)OCOC(=O)C(C)(C)C)=C(SC3CN(C4=NCCS4)C3)[C@H](C)[C@H]12,Potency,[1],inactive
C=C[C@@H]1CN2CCC1C[C@@H]2C(O)c1ccnc2ccc(OC)cc12 (stereo not given in full),Potency,[1],inactive
N#CC1(c2cccc(C(=O)Nc3cc(Oc4ccc5nc(NC(=O)C6CC6)sc5n4)ccc3F)c2Cl)CC1,Potency,Furin (Homo sapiens),inactive
same,Potency,[7],inactive
same,Potency,[8],inactive
same,Potency,[1],21.5 µM (active)
same,Potency,[11],22.1 µM (active)
same,Potency,[12],22.4 µM (active)
same,Potency,[13],inactive
same,Potency,[5],50.1 µM (active)
same,outcome,[9],inactive
same,outcome,[10],inactive
same,Potency,[14],inactive
C[C@H]1COC2=C1C(=O)C(=O)c1c2ccc2c1CCCC2(C)C,Potency,[8],21.5 µM (active)
same,outcome,[2],inactive
same,Potency,[3],7.84 µM (active)
same,outcome,[9],inactive
same,outcome,[10],inactive
same,Potency,[6],inactive
CNC(=O)[C@H](CC1=CN=C2C=CCC=C12)NC(=O)[C@@H](CC(=O)NO)CC(C)C,Potency,[1],inactive
OC(c1cc(C(F)(F)F)nc2c(C(F)(F)F)cccc12)C1CCCCN1 (stereo not given),Potency,Furin (Homo sapiens),0.961 µM (active)
same,outcome,[17],inactive
same,Potency,[1],inactive
same,outcome,[9],inactive
same,Potency,[6],16.5 µM (active)
CC[C@H](C)n1cc(C)c2c(C(=O)NCc3c(C)cc(C)[nH]c3=O)cc(-c3ccc(N4CCNCC4)nc3)cc21,Potency,Furin (Homo sapiens),27 µM (active)
same,Potency,[7],27.1 µM (active)
same,Potency,[8],27.1 µM (active)
same,Potency,[1],21.5 µM (active)
same,Potency,[3],inactive
same,outcome,[9],inactive
same,outcome,[10],inactive
same,Potency,[6],inactive
same,Potency,[14],inactive
CC(C)c1onc(-c2c(Cl)cccc2Cl)c1COc1ccc(C=Cc2cccc(C(=O)O)c2)c(Cl)c1,Potency,Furin (Homo sapiens),30.4 µM (active)
same,Potency,[7],24.1 µM (active)
same,Potency,[8],24.1 µM (active)
same,Potency,[1],13.6 µM (active)
same,Potency,[3],1.56 µM (active)
same,outcome,[10],inactive
N#CC(c1ccc(Cl)cc1)c1c(Cl)cc(-n2ncc(=O)[nH]c2=O)cc1Cl (stereo not given),Potency,[7],21.5 µM (active)
same,Potency,[8],21.5 µM (active)
same,Potency,[3],4.4 µM (active)
same,Potency,[5],35.5 µM (active)
same,outcome,[9],inactive
same,outcome,[10],inactive
same,Potency,[14],inactive
